Targets with the largest changes are over-represented here; the source holds about 21,000 in all.
Compound: Cc1cc(ccc1-c1ccccc1)C(=O)N1CCCN(CC1)C(=O)CCl [compound 10]
Experiment: probe-labelled cysteine peptide fold change vs DMSO (competition) (log2 fold change); higher = less target engagement (more negative = stronger competition)
Conditions: THP-1, incubation time: 4 h
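Also: competitive profiling in live THP-1 cells: cysteine peptides tagged with an iodoacetamide desthiobiotin (IA-DTB) probe, intensity after compound treatment relative to DMSO-treated cells.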

UniProt Q5TEJ8, sequence (Q5TEJ8 whole entry, looked up): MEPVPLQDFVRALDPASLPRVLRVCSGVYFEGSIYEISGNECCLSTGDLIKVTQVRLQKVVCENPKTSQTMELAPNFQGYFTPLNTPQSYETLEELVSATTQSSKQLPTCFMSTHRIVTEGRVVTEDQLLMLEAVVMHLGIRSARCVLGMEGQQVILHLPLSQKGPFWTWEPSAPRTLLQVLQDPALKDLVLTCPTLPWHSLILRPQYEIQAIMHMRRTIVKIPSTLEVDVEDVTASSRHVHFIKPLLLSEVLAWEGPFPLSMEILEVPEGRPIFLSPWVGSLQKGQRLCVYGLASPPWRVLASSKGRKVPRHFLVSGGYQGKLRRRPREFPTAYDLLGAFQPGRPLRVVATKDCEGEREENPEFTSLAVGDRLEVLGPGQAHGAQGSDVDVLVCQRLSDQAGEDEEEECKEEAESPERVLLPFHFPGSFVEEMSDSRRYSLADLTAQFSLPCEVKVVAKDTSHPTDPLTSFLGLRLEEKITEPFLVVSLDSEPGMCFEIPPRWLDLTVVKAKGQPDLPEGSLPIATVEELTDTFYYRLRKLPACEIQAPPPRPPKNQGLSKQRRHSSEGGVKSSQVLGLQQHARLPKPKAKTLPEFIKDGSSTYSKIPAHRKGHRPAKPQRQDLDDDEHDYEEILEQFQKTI
UniProt Q9NXG2, sequence (Q9NXG2 whole entry, looked up): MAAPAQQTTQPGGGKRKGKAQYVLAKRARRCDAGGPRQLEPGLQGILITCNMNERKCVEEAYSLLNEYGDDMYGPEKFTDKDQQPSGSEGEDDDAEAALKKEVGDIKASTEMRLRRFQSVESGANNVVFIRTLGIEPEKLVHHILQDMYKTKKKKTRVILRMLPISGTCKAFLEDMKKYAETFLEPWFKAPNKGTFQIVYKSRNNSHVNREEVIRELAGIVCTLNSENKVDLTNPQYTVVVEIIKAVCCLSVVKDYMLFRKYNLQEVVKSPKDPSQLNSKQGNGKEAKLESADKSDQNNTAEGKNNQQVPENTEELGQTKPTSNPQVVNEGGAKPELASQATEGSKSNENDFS
UniProt Q9BXJ8, sequence (Q9BXJ8 whole entry): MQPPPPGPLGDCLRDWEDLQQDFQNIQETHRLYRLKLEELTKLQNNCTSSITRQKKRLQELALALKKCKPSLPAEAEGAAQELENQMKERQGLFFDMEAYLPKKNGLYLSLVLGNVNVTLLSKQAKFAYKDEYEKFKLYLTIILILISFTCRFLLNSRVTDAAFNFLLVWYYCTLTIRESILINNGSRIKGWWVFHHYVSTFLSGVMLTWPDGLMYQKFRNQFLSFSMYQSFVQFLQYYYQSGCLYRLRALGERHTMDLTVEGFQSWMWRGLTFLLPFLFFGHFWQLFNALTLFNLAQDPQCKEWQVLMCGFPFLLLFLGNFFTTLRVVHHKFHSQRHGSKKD
UniProt Q12788, sequence (Q12788 whole entry, looked up): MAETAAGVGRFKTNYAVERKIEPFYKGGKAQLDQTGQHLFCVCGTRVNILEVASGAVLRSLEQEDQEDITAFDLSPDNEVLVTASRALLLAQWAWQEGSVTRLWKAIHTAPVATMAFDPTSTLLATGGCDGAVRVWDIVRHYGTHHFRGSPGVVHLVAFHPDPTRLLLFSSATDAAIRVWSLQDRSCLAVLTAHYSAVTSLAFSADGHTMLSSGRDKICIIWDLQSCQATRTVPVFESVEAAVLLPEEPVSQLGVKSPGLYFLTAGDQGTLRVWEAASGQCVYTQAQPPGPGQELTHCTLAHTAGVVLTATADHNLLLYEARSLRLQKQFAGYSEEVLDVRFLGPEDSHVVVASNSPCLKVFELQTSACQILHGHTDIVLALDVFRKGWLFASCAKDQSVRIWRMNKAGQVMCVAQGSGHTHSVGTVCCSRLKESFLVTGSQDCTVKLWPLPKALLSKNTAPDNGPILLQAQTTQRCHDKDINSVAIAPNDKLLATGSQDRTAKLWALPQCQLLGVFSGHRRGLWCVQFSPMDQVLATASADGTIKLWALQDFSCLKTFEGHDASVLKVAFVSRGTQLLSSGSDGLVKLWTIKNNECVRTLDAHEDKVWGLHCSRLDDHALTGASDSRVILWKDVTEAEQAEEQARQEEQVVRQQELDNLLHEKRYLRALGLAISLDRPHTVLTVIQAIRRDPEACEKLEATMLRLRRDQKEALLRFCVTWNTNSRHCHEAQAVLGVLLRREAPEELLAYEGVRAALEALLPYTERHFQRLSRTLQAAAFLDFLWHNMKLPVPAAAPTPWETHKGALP
UniProt O60271, sequence (O60271 whole entry, looked up): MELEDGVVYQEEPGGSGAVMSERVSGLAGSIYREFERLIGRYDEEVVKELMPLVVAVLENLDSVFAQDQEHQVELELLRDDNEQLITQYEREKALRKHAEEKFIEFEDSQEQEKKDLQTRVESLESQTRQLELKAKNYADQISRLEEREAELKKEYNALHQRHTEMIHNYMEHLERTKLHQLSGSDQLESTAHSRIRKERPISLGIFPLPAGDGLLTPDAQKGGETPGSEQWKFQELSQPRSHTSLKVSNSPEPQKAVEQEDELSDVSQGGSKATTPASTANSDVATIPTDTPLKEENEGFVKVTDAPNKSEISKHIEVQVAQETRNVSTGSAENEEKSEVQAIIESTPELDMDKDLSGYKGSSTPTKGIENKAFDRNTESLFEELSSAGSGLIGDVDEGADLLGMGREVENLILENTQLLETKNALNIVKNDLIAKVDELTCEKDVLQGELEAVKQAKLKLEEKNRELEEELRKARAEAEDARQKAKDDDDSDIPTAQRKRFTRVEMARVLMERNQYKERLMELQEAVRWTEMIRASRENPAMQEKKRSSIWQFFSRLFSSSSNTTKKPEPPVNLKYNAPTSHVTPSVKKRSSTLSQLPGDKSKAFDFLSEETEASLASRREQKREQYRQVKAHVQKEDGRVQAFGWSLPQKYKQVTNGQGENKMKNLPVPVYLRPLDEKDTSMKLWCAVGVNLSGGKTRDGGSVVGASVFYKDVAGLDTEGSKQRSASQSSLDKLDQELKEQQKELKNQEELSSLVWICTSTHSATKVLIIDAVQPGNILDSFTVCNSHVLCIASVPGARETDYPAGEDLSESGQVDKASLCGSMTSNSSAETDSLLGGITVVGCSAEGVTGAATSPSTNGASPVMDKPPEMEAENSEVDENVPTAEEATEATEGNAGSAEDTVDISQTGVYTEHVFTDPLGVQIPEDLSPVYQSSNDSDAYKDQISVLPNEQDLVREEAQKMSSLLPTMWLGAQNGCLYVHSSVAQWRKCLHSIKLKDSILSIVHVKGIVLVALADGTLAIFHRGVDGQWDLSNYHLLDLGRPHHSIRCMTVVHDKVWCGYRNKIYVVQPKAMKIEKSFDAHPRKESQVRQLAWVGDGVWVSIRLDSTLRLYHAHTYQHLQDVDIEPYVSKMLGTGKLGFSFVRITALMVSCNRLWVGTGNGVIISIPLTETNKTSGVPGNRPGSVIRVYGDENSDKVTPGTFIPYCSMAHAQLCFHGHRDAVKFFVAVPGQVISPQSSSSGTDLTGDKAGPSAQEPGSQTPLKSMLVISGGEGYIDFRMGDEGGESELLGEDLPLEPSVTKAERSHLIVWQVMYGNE
UniProt Q00796, sequence (Q00796 whole entry, looked up): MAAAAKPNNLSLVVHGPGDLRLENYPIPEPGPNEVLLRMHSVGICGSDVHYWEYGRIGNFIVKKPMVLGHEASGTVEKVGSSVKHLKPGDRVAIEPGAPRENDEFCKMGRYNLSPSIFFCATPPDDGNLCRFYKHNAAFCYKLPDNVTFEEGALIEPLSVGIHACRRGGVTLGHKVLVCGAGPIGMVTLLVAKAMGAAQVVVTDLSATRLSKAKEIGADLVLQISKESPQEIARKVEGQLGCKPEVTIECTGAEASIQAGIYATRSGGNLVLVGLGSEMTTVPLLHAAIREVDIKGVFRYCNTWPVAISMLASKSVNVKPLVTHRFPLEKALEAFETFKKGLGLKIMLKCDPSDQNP
UniProt Q15833, sequence (Q15833 whole entry, looked up): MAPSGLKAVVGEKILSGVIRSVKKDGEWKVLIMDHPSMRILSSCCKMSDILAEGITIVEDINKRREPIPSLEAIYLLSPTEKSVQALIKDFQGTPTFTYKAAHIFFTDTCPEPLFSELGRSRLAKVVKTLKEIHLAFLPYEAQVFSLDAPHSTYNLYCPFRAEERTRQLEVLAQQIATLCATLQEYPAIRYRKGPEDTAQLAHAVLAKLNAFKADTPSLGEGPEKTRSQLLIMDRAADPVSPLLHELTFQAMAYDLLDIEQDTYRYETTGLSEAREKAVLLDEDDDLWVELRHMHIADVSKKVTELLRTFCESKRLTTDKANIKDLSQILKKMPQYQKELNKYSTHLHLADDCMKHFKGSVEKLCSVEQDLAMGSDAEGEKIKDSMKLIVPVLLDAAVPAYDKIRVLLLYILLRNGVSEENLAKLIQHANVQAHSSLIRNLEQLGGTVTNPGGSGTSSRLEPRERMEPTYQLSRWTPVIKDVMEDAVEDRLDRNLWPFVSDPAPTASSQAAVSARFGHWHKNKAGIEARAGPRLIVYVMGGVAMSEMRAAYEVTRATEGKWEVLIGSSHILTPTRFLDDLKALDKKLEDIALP
UniProt Q9Y5M8, sequence (Q9Y5M8 whole entry, looked up): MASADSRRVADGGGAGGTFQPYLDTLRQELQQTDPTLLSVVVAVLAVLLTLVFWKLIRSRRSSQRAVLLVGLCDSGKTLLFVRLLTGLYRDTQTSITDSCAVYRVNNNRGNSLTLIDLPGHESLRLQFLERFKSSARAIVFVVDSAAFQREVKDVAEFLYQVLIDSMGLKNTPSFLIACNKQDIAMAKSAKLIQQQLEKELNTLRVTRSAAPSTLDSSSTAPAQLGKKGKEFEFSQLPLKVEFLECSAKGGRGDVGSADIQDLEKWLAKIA
UniProt Q17R31, sequence (Q17R31 whole entry, looked up): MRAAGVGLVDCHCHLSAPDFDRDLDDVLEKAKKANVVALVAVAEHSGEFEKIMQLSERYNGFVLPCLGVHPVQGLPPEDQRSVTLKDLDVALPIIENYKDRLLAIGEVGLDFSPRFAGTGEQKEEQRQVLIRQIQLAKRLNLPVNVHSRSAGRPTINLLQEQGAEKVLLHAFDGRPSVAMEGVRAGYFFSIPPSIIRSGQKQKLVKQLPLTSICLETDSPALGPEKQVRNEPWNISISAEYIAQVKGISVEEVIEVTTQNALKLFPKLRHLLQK

Row | Target | probe-labelled cysteine peptide fold change (10 µM) | probe-labelled cysteine peptide fold change (50 µM)
1 | THUMPD1_Q9NXG2_31_CDAGGPR (UniProt Q9NXG2) | 0.347 | 1.08
2 | TNPO1_Q92973_862_DDLRDMFCK (UniProt Q92973) | -0.311 | -0.192
3 | TDRD7_Q8NHU6_77_SGEITCYAMACTETAR (UniProt Q8NHU6) | -0.0811 | -1.42
4 | TESC_Q96BS2_213_FLNMETMALCH (UniProt Q96BS2) | -0.431 | -1.46
5 | TET3_O43151_1381_GKPWSPCK (UniProt O43151) | -0.379 | -1.3
6 | SYK_P43405_89+101_THASPADLCHYHSQESDGLVCLLK (UniProt P43405) | -0.0638 | -0.0651
7 | TGM2_P21980_371_SEGTYCCGPVPVR (UniProt P21980) | 0.00473 | -0.293
8 | SQOR_Q9Y6N5_201_CAGAPQK (UniProt Q9Y6N5) | -0.191 | -0.122
9 | STAT6_P42226_228_CESLVDIYSQLQQEVGAAGGELEPK (UniProt P42226) | 0.0404 | -0.0978
10 | TMA16_Q96EY4_162_KICANDAIPK (UniProt Q96EY4) | -0.041 | -0.333
11 | STXBP2_Q15833_110_AAHIFFTDTCPEPLFSELGR (UniProt Q15833) | 0.0186 | 0.272
12 | TMEM209_Q96SK2_495_TFTSQHFVQTPNKPDVTNENVFCIYQSAINPPHYELIYQR (UniProt Q96SK2) | 0.145 | 0.0358
13 | TGS1_Q96RS0_357_ECPASGQSEPR (UniProt Q96RS0) | -0.00223 | 0.216
14 | TBL3_Q12788_526_GLWCVQFSPMDQVLATASADGTIK (UniProt Q12788) | 0.119 | 0.0335
15 | TATDN3_Q17R31_66_YNGFVLPCLGVHPVQGLPPEDQR (UniProt Q17R31) | 0.0121 | 1.04
16 | TANC1_Q9C0D5_800_MDALSCFLIK (UniProt Q9C0D5) | -0.167 | -1.29
17 | THOC5_Q13769_282_HLPPPLYVLFVQATAYGQACDK (UniProt Q13769) | 0.435 | 1.48
18 | SNX6_Q9UNH7_149_TVAMHEVFLCR (UniProt Q9UNH7) | -0.37 | -1.4
19 | SYK_P43405_597_MGCPAGCPR (UniProt P43405) | 0.0815 | -0.138

Row | Target | probe-labelled cysteine peptide fold change (10 µM) | probe-labelled cysteine peptide fold change (50 µM)
20 | SPAG7_O75391_101_SILHDVVEVAGLTSFSFGEDDDCR (UniProt O75391) | -0.0328 | -0.0999
21 | SRPRB_Q9Y5M8_246_EFEFSQLPLKVEFLECSAK (UniProt Q9Y5M8) | -0.354 | -1.1
22 | SNX6_Q9UNH7_347+348_DVLQAETSQQLCCQK (UniProt Q9UNH7) | -0.288 | -0.619
23 | TNFAIP2_Q03169_429_ANVIANINNCLSFR (UniProt Q03169) | -0.0434 | 0.184
24 | SRPK2_P78362_320_IIEENITSAAPSNDQDGEYCPEVK (UniProt P78362) | -0.0943 | 0.0113
25 | TMEM120A_Q9BXJ8_47_LQNNCTSSITR (UniProt Q9BXJ8) | -0.176 | -0.0504
26 | SPAG9_O60271_1210_VTPGTFIPYCSMAHAQLCFHGHR (UniProt O60271) | 0.231 | 1.04
27 | THEMIS2_Q5TEJ8_355_DCEGEREENPEFTSLAVGDR (UniProt Q5TEJ8) | -0.0936 | 0.194
28 | TIMELESS_Q9UNS1_96_LMVNLTQPALLCFGNLPK (UniProt Q9UNS1) | 0.247 | -1.08
29 | TARS_P26639_467_RFQQDDAHIFCAMEQIEDEIK (UniProt P26639) | 0.126 | 0.326
30 | TNS3_Q68CZ2_512_DRETDILDDEMPHHDLHSVDSLGTLSSSEGPQSAHLGPFTCHK (UniProt Q68CZ2) | -0.555 | -1.66
31 | SORD_Q00796_165_LPDNVTFEEGALIEPLSVGIHACR (UniProt Q00796) | 0.00881 | 0.188
32 | TES_Q9UGI8_164_CHELSPR (UniProt Q9UGI8) | -0.162 | -0.0644
33 | TDRD7_Q8NHU6_1029_CNQWSEEASMVFR (UniProt Q8NHU6) | -0.175 | -0.845
34 | TMEM192_Q8IY95_266_RLLALTSSDLGCQPSR (UniProt Q8IY95) | -0.0328 | 0.17
35 | STXBP3_O00186_114_AAYIYFTDFCPDNLFNK (UniProt O00186) | 0.0291 | 0.184
36 | TAPBPL_Q9BX59_39_AVDVVLDCFLAK (UniProt Q9BX59) | 0.062 | -0.104
37 | ST14_Q9Y5Y6_268_SFDLASCDER (UniProt Q9Y5Y6) | -0.0626 | -1.09
